Screening results deposited in PubChem BioAssay by National Center for Advancing Translational Sciences (NCATS).
A selection: hits, their analogues and other compounds. The true share with any hit is near 1.2%.
TrxR1 inh = rat TrxR1 inhibition; Potency, µM (highest dose often 114 µM), usual class: inhibitors; recombinant rTrxR1, NADPH fluorescence consumption, selenite substrate; O89049; 390,000 compounds, 1% hits; also: nearly all actives have a fitted effect of over 65% in size
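Rat TrxR1 (90 nM in the dispensed reagent) was pre-reduced with 400 uM NADPH for 5 min at room temperature, then incubated with compound for 15 min. After 400 uM selenite was added, NADPH fluorescence (Ex 340/Em 450 nm) was followed for 8 min.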
GALK inh = inhibitors of human galactokinase; AID 1868; 270,000 compounds, 0.007% hits; Potency, µM (highest dose often 57.5 µM), actives largely listed as inhibitors; Purified GALK, Kinase-Glo residual ATP luminescence; P51570
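Luminescence from leftover ATP (Ultra-Glo luciferase/luciferin) served as read-out after a 1 h room-temperature reaction of 5 nM GALK with 35 uM ATP and 100 uM galactose.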
TrxR1 substrate = is turned over as a substrate by rat TrxR1 | O89049 | purified TrxR1 substrate turnover, NADPH consumption readout | Potency, µM (top dose mostly 114 µM) | 390,000 compounds, 0.01% hits | AID 588456; also: nearly all actives have a fitted effect of over 50% in size
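Rat TrxR1, dispensed at 90 nM, was prereduced with 400 uM NADPH (final) for 5 min at ~22 deg C, then incubated with compound 15 min before 400 uM selenite. A first-read NADPH fluorescence drop versus no-compound background flagged substrates.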
PKM2 act = increases activity of human pyruvate kinase M2 | P14618 | purified PKM2, Kinase-Glo ATP luminescence, activation; response scale: 0% is enzyme alone, no compound | Potency, µM (doses to about 57.5 µM), actives largely listed as activators | 260,000 compounds, 0.34% hits; also: nearly all actives have a fitted effect of over 55% in size
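hPK-M2, >95% pure; 0.1 mM ADP / 0.5 mM PEP final; imidazole pH7.2 buffer w/ 7 mM MgCl2, 50 mM KCl; 1 h RT; Kinase-Glo lum. Intermediate enzyme activity for dual inhibitor/activator qHTS.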
PI4K2A block = blocks human PI4K2A kinase activity. Q9BTU6. purified PI4K2A, ADP-Glo luminescence, 1 h; stronger effect = lower value. activity change, negative = inhibition, % at 76.9 µM. 420,000 compounds, 0.13% hits; in the data active = activity change below about -50%; inconclusive = mostly about -30% to -49%
Target sequence (Q9BTU6 whole entry, looked up): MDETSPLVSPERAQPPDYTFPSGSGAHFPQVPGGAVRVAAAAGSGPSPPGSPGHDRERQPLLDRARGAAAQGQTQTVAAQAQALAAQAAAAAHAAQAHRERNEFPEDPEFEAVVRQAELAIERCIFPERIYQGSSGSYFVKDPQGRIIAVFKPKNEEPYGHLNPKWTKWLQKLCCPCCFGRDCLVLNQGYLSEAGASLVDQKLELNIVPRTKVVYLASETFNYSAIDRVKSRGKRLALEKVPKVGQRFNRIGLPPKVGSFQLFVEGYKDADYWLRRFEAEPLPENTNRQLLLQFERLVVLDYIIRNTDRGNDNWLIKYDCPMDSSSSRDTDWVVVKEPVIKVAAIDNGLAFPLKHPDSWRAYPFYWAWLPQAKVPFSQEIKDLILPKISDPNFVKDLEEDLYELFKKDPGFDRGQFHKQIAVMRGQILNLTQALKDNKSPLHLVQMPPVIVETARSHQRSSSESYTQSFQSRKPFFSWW
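Compounds are screened against recombinant PI4K2A using PI as substrate and ATP, the latter dispensed at 300 microM. Reactions run one hour at ambient temperature before ADP-Glo detection; full inhibition defined by wells lacking enzyme.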
Of the large screens only hits and unclear results are named; the others gave an inactive call; ! = not confirmed by another sample. Unless noted, calls follow the shape of the dose curve; as a rule, active = well fitted curve in the direction sought with a large enough effect; inconclusive = small, poorly fitted or top-dose-only effect, or another doubt; inactive = no such curve, though single readings can be large; an effect the other way counts as inactive or inconclusive.

COCC(C)OC(=O)/C(C#N)=C\c1coc2ccc(C)cc2c1=O (stereo unspecified)	TrxR1 inh 28.2µM
Clc1nnc(N/N=C/c2ccccc2)c2ccccc12	none
O=c1oc2ccccc2c(Cl)c1CN1CCCCC1	TrxR1 inh 3.2µM
CN(C)Cc1c(O)ccc2ccccc12	TrxR1 inh inconclusive
CCCCN(C)CCNC(=O)c1cc2c(=O)n(C)c3ccccc3c2n1C	none (no result: GALK inh, PKM2 act)
Cc1ccc(C(=S)NCS(=O)(=O)c2ccc(C)cc2)cc1	TrxR1 inh inconclusive
Cc1ccc(S(=O)(=O)N2CCN(c3cnn(C)c(=O)c3Cl)CC2)cc1	PKM2 act 20µM
COc1ccc(CN(C(=O)c2ccco2)c2ccc(Br)cc2)cc1OC	none
CCCCOc1ccc(SCCCN2CCOCC2)cc1	none (no result: GALK inh, PKM2 act)
CCOc1ccc(CNC(=O)CSc2nnc(C)c3c(C)n(-c4ccc(Cl)cc4)nc23)cc1	none (no result: GALK inh, PKM2 act)
CCOc1ccc(/C=N/NC(=O)c2[nH]ncc2Br)c(O)c1	PI4K2A block -75
Cc1nnc(SCC2=C(C(=O)O)N3C(=O)C(NC(=O)COc4ccc(F)cc4)C3SC2)s1 (stereo unspecified)	TrxR1 inh 4µM (no result: GALK inh, PKM2 act)
CCSc1ncc(Cl)c(C(=O)Nc2sc(C(C)=O)c(C)c2C(=O)OC)n1	none (no result: GALK inh, PKM2 act)
CC(C)N(CCC(=O)c1ccc2ccccc2c1)Cc1ccccc1	TrxR1 inh 3.16µM (no result: GALK inh, PKM2 act)
CCc1ccccc1NC(=O)CSc1ncccc1C(=O)O	none (no result: GALK inh, PKM2 act)
CCOC(=O)C1Nc2ccc(C(=O)O)cc2C2C=CCC12 (stereo unspecified)	TrxR1 inh 11µM
CCOc1ccc(NC(=O)Cc2coc3ccc(C)cc23)cc1	none (no result: GALK inh, PKM2 act)
CCN(CC)C(=O)Cn1nc(Cc2ccncc2)c2ccccc2c1=O	none (no result: TrxR1 inh, GALK inh, TrxR1 substrate, PKM2 act)
CCCn1c(-c2ccc(F)cc2)nc2c(NC(C)CN(C)C)nc(C)nc21 (stereo unspecified)	none (no result: TrxR1 inh, GALK inh, TrxR1 substrate, PI4K2A block)
COc1ccc(C(=O)Oc2c(Sc3ccc(C)cc3)c(C)nn2C(C)(C)C)c(OC)c1	none (no result: GALK inh, PKM2 act)
Cc1ccc(-c2cc(NC(=O)CCl)n(-c3ccccc3)n2)cc1	TrxR1 inh 35µM
CCN(C(=O)C1CCCN(c2nnc(-n3cccc3)s2)C1)c1ccccc1C (stereo unspecified)	none (no result: TrxR1 inh, GALK inh, TrxR1 substrate, PKM2 act)
CCOc1ccc(C(=O)NN2C(=O)C3C4C=CC(O4)C3C2=O)cc1 (stereo unspecified)	TrxR1 inh 20µM
COc1ccccc1C(OC(=O)c1cccs1)C(=O)NCc1ccco1 (stereo unspecified)	TrxR1 inh 16µM
COc1ccc(N(CN2C(=O)C3CCCCC3C2=O)C(=O)c2ccco2)cc1 (stereo unspecified)	none
O=C(CS(=O)(=O)c1cccc2nsnc12)N1CCN(c2ccccc2F)CC1	none (no result: GALK inh, PKM2 act)
c1ccc2c(c1)ncn2Cc1nnc2sc(-c3ccc4c(c3)OCO4)nn12	PKM2 act 11µM
CCOc1ccc(C2/C(=C(/O)c3ccc(F)cc3)C(=O)C(=O)N2CCCN(C)C)cc1 (stereo unspecified)	none
N#C/C(=C\c1ccccc1)C(=O)NNS(=O)(=O)c1cccc([N+](=O)[O-])c1	TrxR1 inh 10µM (no result: GALK inh, PKM2 act)
CN(CCc1ccccc1)C(=O)c1ccc2c(c1)ncn2C1CCCCC1	none (no result: TrxR1 inh, GALK inh, TrxR1 substrate, PKM2 act)
O=C(NCc1ccccc1)c1nc(S(=O)(=O)Cc2ccccc2)ncc1Cl	TrxR1 inh 2.82µM! (no result: PKM2 act)
C=CCOc1ccc(C2/C(=C(\O)c3ccc(F)cc3)C(=O)C(=O)N2CCCN(C)C)cc1 (stereo unspecified)	TrxR1 inh 35µM
Cc1cccc(/C=C/C(=O)c2ccc([N+](=O)[O-])o2)c1	TrxR1 inh 1.26µM (no result: GALK inh, PKM2 act)
Cc1cc(C)c(S(=O)(=O)N/N=C/c2ccc([N+](=O)[O-])o2)c(C)c1	TrxR1 inh 13µM
Cc1ccc(NC(=O)CN(C)Cc2c(O)ccc3ccccc23)cc1	TrxR1 inh 14µM
Cc1ccccc1NC(=O)c1ccc([N+](=O)[O-])o1	none
Cc1nc2ccc(S(=O)(=O)Nc3ccccc3C)cc2s1	PKM2 act 15.8µM
[O-][n+]1ccccc1SSc1cccc[n+]1[O-]	none (no result: TrxR1 inh, GALK inh, TrxR1 substrate, PKM2 act)
Cc1ccc2occ(/C=N/NC(=O)[C@@H](N)Cc3ccccc3)c(=O)c2c1	none (no result: GALK inh)
O=C(NCc1ccco1)c1cccc2c1C(=O)c1ccc(/C=C/c3ccccc3)cc1S2(=O)=O	TrxR1 inh 22µM (no result: GALK inh, PKM2 act)
C[n+]1ccc(/C=N/Nc2nc(Cl)c(C#N)c(Cl)c2Cl)cc1	TrxR1 inh 3.55µM
COc1ccccc1NS(=O)(=O)c1cccc(C(=O)N/N=C/c2ccc([N+](=O)[O-])o2)c1	TrxR1 inh 40µM (no result: GALK inh, PKM2 act)
O=C(NC1CCCCN(Cc2ccc(Cl)cc2)C1=O)c1ccc(-c2ccccc2)cc1 (stereo unspecified)	none (no result: TrxR1 inh, GALK inh, TrxR1 substrate, PKM2 act)
CCOC(=O)c1ccc2c(c1)C1C=CCC1C(C(=O)O)N2 (stereo unspecified)	none (no result: TrxR1 inh, TrxR1 substrate, PI4K2A block)
COC(=O)N/N=C/c1ccc([N+](=O)[O-])o1	TrxR1 inh inconclusive
Cn1c(=O)[nH]c(=O)c2c1nc(Br)n2CCC(=O)c1ccccc1	TrxR1 inh 17.8µM
O=C(O)c1cc(O)c2c(c1)[C@@H]([C@H]1c3cc(C(=O)O)cc(O)c3C(=O)c3c(O[C@@H]4O[C@H](CO)[C@@H](O)[C@H](O)[C@H]4O)cccc31)c1cccc(OC3O[C@H](CO)[C@@H](O)[C@H](O)[C@H]3O)c1C2=O (stereo partly specified)	none (no result: GALK inh, PKM2 act)
N#CC(C#N)=C1c2cc(S(=O)(=O)NCCO)ccc2-c2ccc(S(=O)(=O)NCCO)cc21	TrxR1 inh 3.5µM, PKM2 act 1.3µM
CCOC(=O)N1CCN(C(=O)C[C@H]2C[C@@]3(C(=O)OC)C(=C[C@H](COCc4ccccc4)O[C@@H]3C)N(Cc3ccco3)C2=O)CC1	none (no result: TrxR1 inh, GALK inh, TrxR1 substrate, PKM2 act)
COc1cc(OC)cc(C(=O)Nc2ccc(NC(=O)c3ccco3)c(C)c2)c1	TrxR1 inh 25µM
CC(C)N1C(=O)CC(Nc2cccc3cccc(N)c23)C1=O (stereo unspecified)	none
CC1(C)OC(=O)C2(Cc3c(F)cccc3N3CCCC32)C(=O)O1 (stereo unspecified)	none (no result: GALK inh, PKM2 act, PI4K2A block)
O=C(CCN1CCCCCC1)Nc1ccc2c(c1)OCCO2	none
Cn1c(=O)[nH]c(=O)c2c1nc([N+](=O)[O-])n2Cc1ccccc1	TrxR1 inh 6.31µM, PI4K2A block inconclusive
CCOC(=O)[C@H]1[C@H]2COc3ccc(C)cc3[C@@H]2N2C(=O)CN(Cc3ccc(C)cc3)C(=O)[C@@]12C	none (no result: GALK inh, PKM2 act)
COc1ccc(C(=O)/C=C/C(=O)N(CC(=O)NC2CCCCC2)Cc2ccccc2OC)c(O)c1	TrxR1 inh inconclusive, PKM2 act inconclusive
O=C(/C=C/c1cccc([N+](=O)[O-])c1)NCc1ccc2c(c1)OCO2	none
COc1ccc(CN2CC[C@H]3C=CC[C@@H](C(=O)N4CCN(c5ccccc5)CC4)[C@H]3C2=O)cc1OC	none (no result: GALK inh, PKM2 act, PI4K2A block)
CCC(=O)C1=C(c2ccc(F)cc2)N(C(=O)CC)n2c(nnc2C2CCCCC2)S1	none (no result: GALK inh, PKM2 act)
O=S(=O)(c1ccc2c(c1)OCCO2)N1CCN(Cc2ccc3c(c2)OCO3)CC1	PKM2 act 3.5µM
Cc1ccc(S(=O)(=O)CNC(=S)c2cccc(Cl)c2)cc1	TrxR1 inh 14µM
COc1ccc(C(=O)n2nc(-c3ccco3)nc2NCc2cccs2)cc1	TrxR1 inh 22.4µM (no result: GALK inh, PKM2 act)
